# Experimental data from the supplement of paper PMC6279402.
# Counter-ions that a name gives are not always drawn. ± gives the standard deviation of the averaged measurements.
# Tested on: A549
# Experiment: relative viability (normalised to negative control = 1, bortezomib = 0) (fraction); higher = less cytotoxic
# Conditions: inflammatory serum-free RHB-A with cytokines + LPS, 5 d + 24 h CellTiter-Blue
# [1] = compound 30 nM, GSK126 pretreatment: 5 uM GSK126
# [2] = compound 30 nM, GSK126 pretreatment: none (vehicle)
# [3] = compound 300 nM, GSK126 pretreatment: 5 uM GSK126
# [4] = compound 300 nM, GSK126 pretreatment: none (vehicle)
SMILES,relative viability [1],relative viability [2],relative viability [3],relative viability [4]
CC1=C(/C=C/C(C)=C/C=C/C(C)=C/C(=O)O)C(C)(C)CCC1 [Retinoic acid; Tretinoin; 13-cis-retinoic acid],1.04 ± 0.088,0.922 ± 0.043,1.34 ± 0.05,1.14 ± 0.064
CN(C)/N=N/c1[nH]cnc1C(N)=O [Dacarbazine],0.931 ± 0.18,0.992 ± 0.11,1.05 ± 0.11,1.07 ± 0.031
O=c1c(O)c(-c2ccc(O)c(O)c2)oc2cc(O)cc(O)c12 [QUERCETIN; Quercetin(Sophoretin); Quercetin dihydrate],0.89 ± 0.032,0.911 ± 0.052,0.961 ± 0.11,0.945 ± 0.058
S=c1[nH]cnc2nc[nH]c12 [Mercaptopurine],0.9493 ± 0.0049,0.969 ± 0.053,0.958 ± 0.067,0.984 ± 0.011
Cc1cc(Nc2cc(N3CCN(C)CC3)nc(Sc3ccc(NC(=O)C4CC4)cc3)n2)n[nH]1,0.766 ± 0.087,0.717 ± 0.062,0.584 ± 0.067,0.459 ± 0.052
COc1nc(N)nc2c1ncn2[C@@H]1O[C@H](CO)[C@@H](O)[C@@H]1O [Nelarabine],0.838 ± 0.12,0.875 ± 0.13,0.96 ± 0.16,0.956 ± 0.14
Cn1cc(C2=C(c3ccc(Cl)cc3Cl)C(=O)NC2=O)c2ccccc21,0.787 ± 0.042,0.778 ± 0.046,0.695 ± 0.079,0.802 ± 0.05
Cc1c(CN2CCN(C(=O)[C@H](C)O)CC2)sc2c(N3CCOCC3)nc(-c3cnc(N)nc3)nc12,0.678 ± 0.048,0.754 ± 0.063,0.15 ± 0.033,0.172 ± 0.013
COc1cc(OC)c(/C=C/S(=O)(=O)Cc2ccc(OC)c(NCC(=O)O)c2)c(OC)c1,0.4 ± 0.058,0.303 ± 0.018,0.352 ± 0.015,0.245 ± 0.035
Cc1nc(N)sc1-c1ccnc(Nc2ccc(N3CCOCC3)cc2)n1,0.898 ± 0.061,0.913 ± 0.011,0.797 ± 0.1,0.72 ± 0.083
Cn1cnc(-c2cc3nccc(Oc4ccc(NC(=S)NC(=O)Cc5ccccc5)cc4F)c3s2)c1,0.819 ± 0.071,0.832 ± 0.051,0.838 ± 0.093,0.945 ± 0.065
CC(C)CC(=O)Nc1n[nH]c2c1CN(C(=O)C1CCN(C)CC1)C2(C)C,0.84 ± 0.097,0.829 ± 0.069,0.761 ± 0.077,0.787 ± 0.033
O=C1c2ccccc2-c2n[nH]c3cccc1c23,0.785 ± 0.1,0.796 ± 0.078,0.801 ± 0.075,0.894 ± 0.15
Nc1ncn([C@@H]2O[C@H](CO)[C@@H](O)[C@H]2O)c(=O)n1 [Azacitidine; 5-azacytidine],0.841 ± 0.27,0.854 ± 0.13,0.903 ± 0.15,0.996 ± 0.13
C[C@@H](Oc1cc(-n2cnc3ccc(CN4CCN(C)CC4)cc32)sc1C(N)=O)c1ccccc1C(F)(F)F,0.481 ± 0.028,0.326 ± 0.05,0.517 ± 0.02,0.363 ± 0.072
COc1cc2c(Nc3ccc(NC(=O)c4ccccc4)cc3)ncnc2cc1OCCCN1CCOCC1,1.04 ± 0.053,0.992 ± 0.1,0.963 ± 0.07,0.9853 ± 0.0095
O=C(NC[C@H](O)CO)c1ccncc1Nc1ccc(I)cc1F,0.247 ± 0.056,0.352 ± 0.0078,0.126 ± 0.019,0.159 ± 0.025
Cc1ncc(-c2ccnc(Nc3ccc(S(C)(=O)=O)cc3)n2)n1C(C)C,0.867 ± 0.072,0.854 ± 0.011,0.675 ± 0.062,0.69 ± 0.03
CS(=O)(=O)CCNCc1ccc(-c2ccc3ncnc(Nc4ccc(OCc5cccc(F)c5)c(Cl)c4)c3c2)o1 [Lapatinib ditosylate; Lapatinib; Lapatinib Ditosylate],0.811 ± 0.091,0.826 ± 0.083,0.594 ± 0.11,0.562 ± 0.057

SMILES,relative viability [1],relative viability [2],relative viability [3],relative viability [4]
FC(F)(F)c1ccc(/C=C/c2nc(COc3ccc(CCCCn4ccnn4)cc3)co2)cc1 [Mubritinib (TAK 165)],0.798 ± 0.028,0.837 ± 0.061,0.561 ± 0.081,0.94 ± 0.011
Nc1ncnc2c1c(-c1cnc3[nH]ccc3c1)nn2C1CCCC1,0.767 ± 0.06,0.797 ± 0.071,0.494 ± 0.039,0.533 ± 0.069
Cc1ccc(NC(=O)c2cccc(N(C)C)c2)cc1NC(=O)c1ccc(O)cc1,0.965 ± 0.086,1.02 ± 0.11,1.19 ± 0.13,1.15 ± 0.042
CCc1cccc(CC)c1NC(=O)N1Cc2[nH]nc(NC(=O)c3ccc(N4CCN(C)CC4)cc3)c2C1,0.891 ± 0.14,0.91 ± 0.12,0.701 ± 0.13,0.557 ± 0.075
Nc1cc(C(F)(F)F)c(-c2cc(N3CCOCC3)nc(N3CCOCC3)n2)cn1,0.85 ± 0.082,0.771 ± 0.058,0.664 ± 0.064,0.751 ± 0.052
O=c1[nH]cc(F)c(=O)[nH]1 [5-Fluorouracil; Fluorouracil],0.96 ± 0.07,0.911 ± 0.063,0.865 ± 0.13,0.924 ± 0.026
COc1c2occc2cc2ccc(=O)oc12 [Methoxsalen],0.902 ± 0.065,0.883 ± 0.11,0.881 ± 0.026,0.906 ± 0.057
CC[C@@H]1C(=O)N(C)c2cnc(Nc3ccc(C(=O)NC4CCC(N5CCN(CC6CC6)CC5)CC4)cc3OC)nc2N1C(C)C (stereo partly drawn) [BI6727 (Volasertib)],0.404 ± 0.1,0.38 ± 0.095,0.227 ± 0.042,0.249 ± 0.097
OCCn1cc(-c2cnc3nnn(Cc4ccc5ncccc5c4)c3n2)cn1,0.969 ± 0.045,0.9847 ± 0.0075,0.972 ± 0.058,0.9557 ± 0.0093
CCN(CC)CCCC(C)Nc1c2ccc(Cl)cc2nc2ccc(OC)cc12 (stereo not drawn),0.836 ± 0.066,0.847 ± 0.051,1.02 ± 0.091,1.02 ± 0.11
CCOc1cc2ncc(C#N)c(Nc3ccc(F)c(Cl)c3)c2cc1NC(=O)/C=C/CN(C)C [Pelitinib],0.562 ± 0.038,0.504 ± 0.012,0.0719 ± 0.015,0.0851 ± 0.02
COc1cc2/c(=N/c3ccc(Br)cc3F)nc[nH]c2cc1OCC1CCN(C)CC1 [Vandetanib],0.923 ± 0.1,0.924 ± 0.083,0.742 ± 0.12,0.705 ± 0.044
CNC(=O)c1ccccc1Sc1ccc2c(/C=C/c3ccccn3)n[nH]c2c1,0.898 ± 0.013,0.875 ± 0.039,0.835 ± 0.13,0.891 ± 0.063
CC(=O)O[C@H]1C(=O)[C@@]2(C)[C@H]([C@H](OC(=O)c3ccccc3)[C@]3(O)C[C@H](OC(=O)[C@H](O)[C@@H](NC(=O)c4ccccc4)c4ccccc4)C(C)=C1C3(C)C)[C@]1(OC(C)=O)CO[C@@H]1C[C@@H]2O [Paclitaxel; Taxol],0.391 ± 0.044,0.242 ± 0.009,0.368 ± 0.077,0.301 ± 0.048
CC[C@@]1(O)C(=O)OCc2c1cc1n(c2=O)Cc2cc3c(CN(C)C)c(O)ccc3nc2-1 [Topotecan HCl; Topotecan hydrochloride],0.421 ± 0.033,0.383 ± 0.021,0.317 ± 0.026,0.221 ± 0.038
O=C1NC(=O)/C(=C\c2ccc3nccnc3c2)S1,0.877 ± 0.1,0.854 ± 0.032,0.915 ± 0.14,0.946 ± 0.17
COc1cc(Nc2c(C#N)cnc3cc(OCCCN4CCN(C)CC4)c(OC)cc23)c(Cl)cc1Cl [Bosutinib(SKI-606)],0.984 ± 0.052,0.991 ± 0.061,0.65 ± 0.061,0.7617 ± 0.007
N#CC(=C(/N)Sc1ccccc1N)/C(C#N)=C(/N)Sc1ccccc1N,0.835 ± 0.084,0.825 ± 0.11,0.61 ± 0.084,0.684 ± 0.12
FC(F)c1nc2ccccc2n1-c1nc(N2CCOCC2)nc(N2CCOCC2)n1,0.684 ± 0.12,0.738 ± 0.044,0.321 ± 0.1,0.395 ± 0.033

SMILES,relative viability [1],relative viability [2],relative viability [3],relative viability [4]
Cc1cc(C(=O)NOCCO)c(Nc2ccc(I)cc2F)n(C)c1=O,0.137 ± 0.0076,0.158 ± 0.004,0.0557 ± 0.021,0.0366 ± 0.01
O=NN(CCCl)C(=O)NCCCl [Carmustine],0.852 ± 0.1,0.858 ± 0.13,0.894 ± 0.046,0.955 ± 0.072
CNC(=O)Nc1ccc(-c2nc(N3CC4CCC(C3)O4)c3cnn(C4CCC5(CC4)OCCO5)c3n2)cc1,0.424 ± 0.074,0.432 ± 0.012,0.226 ± 0.011,0.237 ± 0.035
CC(C)C[C@H](NC(=O)[C@H](CCc1ccccc1)NC(=O)CN1CCOCC1)C(=O)N[C@@H](Cc1ccccc1)C(=O)N[C@@H](CC(C)C)C(=O)[C@@]1(C)CO1 [Carfilzomib],-0.00043 ± 0.0042,0.0294 ± 0.0064,-0.00389 ± 0.00043,-0.00499 ± 0.0011
CNC(=O)c1cc(COc2nnc(Nc3ccc(Cl)cc3)c3ccoc23)ccn1 [Telatinib (BAY 57-9352)],0.896 ± 0.11,0.887 ± 0.073,0.967 ± 0.13,0.91 ± 0.13
CNC(=O)c1cc(Oc2ccc(NC(=O)Nc3ccc(Cl)c(C(F)(F)F)c3)c(F)c2)ccn1 [Regorafenib; BAY 73-4506(Regorafenib)],0.913 ± 0.055,0.892 ± 0.016,1.02 ± 0.031,0.913 ± 0.014
CS(=O)(=O)N1CCN(Cc2cc3nc(-c4cccc5[nH]ncc45)nc(N4CCOCC4)c3s2)CC1,0.716 ± 0.093,0.719 ± 0.062,0.339 ± 0.066,0.411 ± 0.017
COc1cc2nccc(Oc3ccc(NC(=O)Nc4cc(C)on4)c(Cl)c3)c2cc1OC [AV-951(Tivozanib)],0.919 ± 0.12,0.927 ± 0.12,1.1 ± 0.11,1.18 ± 0.18
CN(N=O)C(=O)N[C@@H]1[C@@H](O)[C@H](O)[C@@H](CO)O[C@@H]1O [Streptozocin],0.985 ± 0.071,0.903 ± 0.13,1.01 ± 0.15,1.08 ± 0.088
Nc1nc2[nH]cc(CCc3ccc(C(=O)N[C@@H](CCC(=O)O)C(=O)O)cc3)c2c(=O)[nH]1 [Pemetrexed; Pemetrexed Disodium],0.89 ± 0.07,0.88 ± 0.078,0.829 ± 0.1,0.879 ± 0.095
COc1ncc(-c2ccc3nccc(-c4ccnnc4)c3c2)cc1NS(=O)(=O)c1ccc(F)cc1F,0.0446 ± 0.01,0.0459 ± 0.0045,0.00279 ± 0.0028,0.00434 ± 0.0032
Nc1ccn([C@@H]2O[C@H](CO)[C@@H](O)[C@@H]2O)c(=O)n1,0.833 ± 0.016,0.79 ± 0.088,0.668 ± 0.094,0.475 ± 0.1
NC(=O)c1ccc(N(C(N)=O)c2c(F)cccc2F)nc1-c1ccc(F)cc1F,0.914 ± 0.11,0.873 ± 0.059,1.09 ± 0.055,0.995 ± 0.11
COc1cccc2c1C(=O)c1c(O)c3c(c(O)c1C2=O)C[C@@](O)(C(C)=O)C[C@@H]3O[C@H]1C[C@H](N)[C@H](O)[C@H](C)O1 [Daunorubicin hydrochloride; Daunorubicin HCl],0.839 ± 0.095,0.765 ± 0.056,0.133 ± 0.019,0.143 ± 0.021
COc1ccc(-c2ccc3c(N4CCOCC4)nc(N4C[C@@H](C)O[C@@H](C)C4)nc3n2)cc1CO,0.708 ± 0.013,0.745 ± 0.027,0.428 ± 0.052,0.515 ± 0.086
CNC(=O)c1ccc(C)c(-n2c(C)cc(OCc3ccc(F)cc3F)c(Br)c2=O)c1,1.15 ± 0.17,0.936 ± 0.17,1.29 ± 0.13,0.974 ± 0.085
Nc1nc(N)c2nc(-c3cccc(O)c3)c(-c3cccc(O)c3)nc2n1,0.719 ± 0.028,0.683 ± 0.014,0.664 ± 0.14,0.776 ± 0.075
CC1(C)CNc2cc(NC(=O)c3cccnc3NCc3ccncc3)ccc21 [Motesanib Diphosphate],0.917 ± 0.035,0.864 ± 0.062,0.937 ± 0.14,0.918 ± 0.06
COc1cc2c(N3CCN(C(=O)Nc4ccc(OC(C)C)cc4)CC3)ncnc2cc1OCCCN1CCCCC1 [Tandutinib (MLN518)],0.74 ± 0.03,0.735 ± 0.071,0.829 ± 0.075,0.862 ± 0.1
